Among the data in PubChem BioAssay (EPA / NIEHS) are outcome and AC50 values, retold here.

Experiment [1] addresses Retinoic acid receptor RXR-alpha (Homo sapiens) (UniProt P19793). As to the kind of experiment: ATG_RXRa_TRANS: Attagene TRANS-FACTORIAL HepG2 Assay for human Retinoid X Receptor alpha (RXRa) (AID 2283012; active = hit-call score of the fitted dose curve at least 0.9, where 1 is the maximum). An outline of the steps: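 HepG2 cells transiently transfected with GAL4-UAS reporter units and chimeric RXRa-Gal4 protein, treated 24 h. Reporter mRNA measured by RT-PCR, fluorescent labelling, HpaI digestion and capillary electrophoresis. Induction fitted against DMSO.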

The target of experiment [2] is human Retinoid X Receptor beta (RXRb), RXRB (gene 6257) (UniProt P28702). Nature of the experiment: ATG_RXRb_TRANS: Attagene TRANS-FACTORIAL HepG2 Assay for human Retinoid X Receptor beta (RXRb) (AID 2283013; active = hit-call score of the fitted dose curve at least 0.9, where 1 is the maximum). An outline of the steps:
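HepG2 cells were transiently transfected with multiplexed GAL4-UAS reporters and a chimeric RXRb-Gal4 construct, then exposed for 24 h. Reporter mRNA was quantified by RT-PCR, FAM labeling, HpaI digestion and capillary electrophoresis; gain of signal was scored against DMSO.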

Read-out in experiment [3]: E-selectin (Homo sapiens) (UniProt P16581)
Nature of the experiment: BSK_3C_Eselectin: BioMAP Diversity Plus: 3C Assay for Eselectin Biomarker Activity (AID 2283015). To be noted: primary human endothelial cells (HUVEC); actives raise or lower the signal. An outline of the steps:
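Endpoint derived by bidirectional fitting against DMSO vehicle; signal is ELISA-detected E-selectin from primary HUVEC at 24 h post-dosing, with parallel SRB staining (0.1% SRB, 560 nm) flagging cytotoxicity.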

Read-out in experiment [4]: Interleukin-1 alpha (IL1a), IL1A (gene 3552)
Nature of the experiment: BSK_BE3C_IL1a: BioMAP Diversity Plus: BE3C Assay for Interleukin-1 alpha (IL1a) Biomarker Activity (AID 2283016). To be noted: primary human bronchial epithelial cells; actives raise or lower the signal. An outline of the steps: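 Human primary bronchial epithelial cells, 24 h chemical exposure; IL-1a quantified by ELISA, fitted bidirectionally against DMSO. Cytotoxicity assessed in parallel by SRB total-protein staining at the time of measurement.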

Read-out in experiment [5]: Monocyte Chemoattractant Protein-1 (MCP1), CCL2 (gene 6347)
As to the kind of experiment: BSK_3C_MCP1: BioMAP Diversity Plus: 3C Assay for Monocyte Chemoattractant Protein-1 (MCP1) Biomarker Activity (AID 2283017). To be noted: primary human endothelial cells (HUVEC); actives raise or lower the signal. The method, boiled down:
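Using human vascular primary endothelium, researchers measured MCP-1 by ELISA 24 h after treatment, with DMSO serving as negative control for bidirectional fitting.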

Read-out in experiment [6]: Human Leukocyte Antigen - DR isotype (HLADR), HLA-DRA (gene 3122)
Nature of the experiment: BSK_3C_HLADR: BioMAP Diversity Plus: 3C Assay for Human Leukocyte Antigen - DR isotype (HLADR) Biomarker Activity (AID 2283019).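 For outcome: ELISA of cell-surface HLA-DR on HUVEC 24 h after dosing.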 To be noted: primary human endothelial cells (HUVEC); actives raise or lower the signal. An outline of the steps: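 Compound added to primary HUVEC cultures, 24 h incubation, then HLA-DR determined by ELISA; endpoint derived by bidirectional fitting relative to DMSO negative control.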

Read-out in experiment [7]: Interleukin-8 (IL8), CXCL8 (gene 3576)
As to the kind of experiment: BSK_3C_IL8: BioMAP Diversity Plus: 3C Assay for Interleukin-8 (IL8) Biomarker Activity (AID 2283020). To be noted: primary human endothelial cells (HUVEC); actives raise or lower the signal. The method, boiled down: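 Primary human umbilical vein endothelial cells were dosed for 24 h. IL-8 was quantified by ELISA and fitted bidirectionally against DMSO. Cytotoxicity was assessed in parallel cultures by SRB staining at 560 nm.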

Read-out in experiment [8]: Monokine induced gamma interferon (MIG), CXCL9 (gene 4283)
Nature of the experiment: BSK_3C_MIG: BioMAP Diversity Plus: 3C Assay for Monokine induced gamma interferon (MIG) Biomarker Activity (AID 2283021). To be noted: primary human endothelial cells (HUVEC); actives raise or lower the signal. The method, boiled down:
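HUVEC primary endothelial cultures dosed with chemical; MIG quantified by ELISA at 24 h. Data fitted bidirectionally against DMSO control, with parallel SRB total-protein staining for cytotoxicity.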

The target of experiment [9] is human Vitamin D Receptor (VDR), VDR (gene 7421) (UniProt P11473). As to the kind of experiment: ATG_VDR_TRANS: Attagene TRANS-FACTORIAL HepG2 Assay for human Vitamin D Receptor (VDR) (AID 2283022; active = hit-call score of the fitted dose curve at least 0.9, where 1 is the maximum). The method, boiled down: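 Multiplexed TRANS reporter in HepG2; 24 h treatment; reporter mRNA by RT-PCR plus capillary electrophoresis; upregulation scored relative to DMSO.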
human Vitamin D Receptor (VDR), VDR (gene 7421), sequence (P11473 whole entry, looked up): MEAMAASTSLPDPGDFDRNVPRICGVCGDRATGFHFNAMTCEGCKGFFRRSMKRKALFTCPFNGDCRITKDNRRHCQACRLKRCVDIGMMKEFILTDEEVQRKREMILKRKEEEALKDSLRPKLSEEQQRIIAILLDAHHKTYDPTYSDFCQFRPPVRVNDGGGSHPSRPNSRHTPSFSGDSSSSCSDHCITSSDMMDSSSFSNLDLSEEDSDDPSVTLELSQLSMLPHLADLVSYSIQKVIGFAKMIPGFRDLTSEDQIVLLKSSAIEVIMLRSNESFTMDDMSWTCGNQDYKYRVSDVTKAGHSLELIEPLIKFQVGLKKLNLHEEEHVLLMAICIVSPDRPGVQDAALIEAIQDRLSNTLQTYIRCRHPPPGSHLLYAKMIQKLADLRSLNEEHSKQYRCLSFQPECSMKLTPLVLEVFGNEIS

A short description of experiment [10]: BSK_3C_SRB: Viability Assessment in the BioMAP Diversity Plus: 3C Assay (AID 2283023).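 Note: cells read 24 h after compound dosing; fitted both ways against DMSO so a hit may be signal rise or drop.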 To be noted: primary human endothelial cells (HUVEC). The method, boiled down:
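Overt cytotoxicity is gauged in parallel confluent HUVEC cultures by SRB total-protein staining at the time of biomarker measurement, 24 h after dosing. Gain or loss of signal is fitted versus DMSO.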

Read-out in experiment [11]: Matrix Metallopeptidase 1 (MMP1), MMP1 (gene 4312)
Nature of the experiment: BSK_BE3C_MMP1: BioMAP Diversity Plus: BE3C Assay for Matrix Metallopeptidase 1 (MMP1) Biomarker Activity (AID 2283024). To be noted: primary human bronchial epithelial cells; actives raise or lower the signal. The method, boiled down:
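Human primary bronchial epithelial cells (BE3C system) dosed for 24 h; MMP-1 quantified by ELISA. Bidirectional fit against DMSO; cytotoxicity tracked in parallel cultures by SRB total-protein staining.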

Experiment [12] is described as follows: BSK_3C_Vis: BioMAP Diversity Plus: 3C Assay for Morphology Visualization (AID 2283025).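 For AC50: light microscopy image of cell morphology used as background control.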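 Note: fitted both ways so gain or loss versus DMSO counts.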 To be noted: primary human endothelial cells (HUVEC). An outline of the steps:
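Human umbilical vein endothelial cell morphology was inspected by light microscopy 24 h after chemical dosing; scored bidirectionally relative to DMSO.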

Read-out in experiment [13]: Pselectin, SELP (gene 6403)
Nature of the experiment: BSK_4H_Pselectin: BioMAP Diversity Plus: 4H Assay for Pselectin Biomarker Activity (AID 2283026). To be noted: primary human endothelial cells (HUVEC); actives raise or lower the signal. The method, boiled down:
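Primary human umbilical vein endothelial cells were treated 24 h, and cell-surface P-selectin was then quantified by ELISA. Bidirectional fit versus DMSO; cytotoxicity checked in parallel cultures by SRB total-protein staining.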

Experiment [14] can be described thus: BSK_4H_SRB: Viability Assessment in the BioMAP Diversity Plus: 4H Assay (AID 2283027).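 For AC50: curves fitted both ways versus DMSO so AC50 may be loss or gain.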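 Note: cells exposed to compound for 24 h before staining.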 To be noted: primary human endothelial cells (HUVEC). An outline of the steps: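 Human umbilical vein endothelial cells were dosed with chemical and, after 24 h, fixed with 10% TCA, stained with 0.1% sulforhodamine B, and read at 560 nm to give total protein as a cytotoxicity measure. Bidirectional fitting relative to DMSO control.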

Experiment [15] can be described thus: BSK_BE3C_SRB: Viability Assessment in the BioMAP Diversity Plus: BE3C Assay (AID 2283028). To be noted: primary human bronchial epithelial cells. An outline of the steps: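 SRB total-protein staining (0.1%, after TCA fixation) of chemically dosed human bronchial epithelial primary cells at 24 h; DMSO serves as the negative control for bidirectional curve fitting.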

Read-out in experiment [16]: Thrombomodulin, THBD (gene 7056)
As to the kind of experiment: BSK_3C_Thrombomodulin: BioMAP Diversity Plus: 3C Assay for Thrombomodulin Biomarker Activity (AID 2283029). To be noted: primary human endothelial cells (HUVEC); actives raise or lower the signal. An outline of the steps: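 Human umbilical vein endothelial cells were exposed to chemicals for 24 h; cell-surface thrombomodulin quantified by ELISA, with bidirectional fitting against DMSO baseline.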

Experiment [17] addresses human Thyroid Receptor alpha (THRa1), THRA (gene 7067) (UniProt P10827). Nature of the experiment: ATG_THRa1_TRANS: Attagene TRANS-FACTORIAL HepG2 Assay for human Thyroid Receptor alpha (THRa1) (AID 2283014; active = hit-call score of the fitted dose curve at least 0.9, where 1 is the maximum). The method, boiled down:
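Measured here is mRNA from a GAL4-UAS reporter in transfected HepG2 cells carrying a Gal4-fused receptor, 24 h post-dose. DMSO served as negative control and baseline.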

Read-out in experiment [18]: Monocyte Chemoattractant Protein-1 (MCP1), CCL2 (gene 6347)
As to the kind of experiment: BSK_4H_MCP1: BioMAP Diversity Plus: 4H Assay for Monocyte Chemoattractant Protein-1 (MCP1) Biomarker Activity (AID 2283018). To be noted: primary human endothelial cells (HUVEC); actives raise or lower the signal. An outline of the steps:
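Human umbilical vein endothelial cells (4H system) exposed to chemicals for 24 h in 96-well format. MCP-1 measured by ELISA; bidirectional fitting against DMSO, with SRB total-protein staining in parallel cultures for cytotoxicity.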

By AC50 is commonly meant the concentration at which the activity in the assay is half-maximal.

Molecules are shown by their SMILES. Records with an inconclusive call do not appear. The source made the active and inactive calls. Rule for the calls, unless noted: active = hit-call score of the fitted dose curve at least 0.9, where 1 is the maximum; inactive = score below 0.9.

human Retinoid X Receptor beta (RXRb), RXRB (gene 6257), sequence (P28702 whole entry, looked up, the tested form may be a part): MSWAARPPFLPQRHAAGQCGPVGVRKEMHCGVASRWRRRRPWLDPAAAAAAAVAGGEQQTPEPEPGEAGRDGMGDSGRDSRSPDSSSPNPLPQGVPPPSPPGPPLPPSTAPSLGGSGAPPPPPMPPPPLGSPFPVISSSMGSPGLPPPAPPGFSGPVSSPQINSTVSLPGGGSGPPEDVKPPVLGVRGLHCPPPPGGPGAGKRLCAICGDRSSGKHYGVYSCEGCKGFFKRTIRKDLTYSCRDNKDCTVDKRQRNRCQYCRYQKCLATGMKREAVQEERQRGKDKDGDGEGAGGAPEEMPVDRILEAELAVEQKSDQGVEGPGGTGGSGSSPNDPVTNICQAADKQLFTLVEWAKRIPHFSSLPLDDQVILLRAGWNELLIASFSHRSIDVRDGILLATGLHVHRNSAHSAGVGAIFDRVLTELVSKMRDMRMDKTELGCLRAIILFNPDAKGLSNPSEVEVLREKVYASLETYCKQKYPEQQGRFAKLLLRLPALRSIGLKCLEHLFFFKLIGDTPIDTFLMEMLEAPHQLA
E-selectin (Homo sapiens), sequence (P16581 whole entry, looked up): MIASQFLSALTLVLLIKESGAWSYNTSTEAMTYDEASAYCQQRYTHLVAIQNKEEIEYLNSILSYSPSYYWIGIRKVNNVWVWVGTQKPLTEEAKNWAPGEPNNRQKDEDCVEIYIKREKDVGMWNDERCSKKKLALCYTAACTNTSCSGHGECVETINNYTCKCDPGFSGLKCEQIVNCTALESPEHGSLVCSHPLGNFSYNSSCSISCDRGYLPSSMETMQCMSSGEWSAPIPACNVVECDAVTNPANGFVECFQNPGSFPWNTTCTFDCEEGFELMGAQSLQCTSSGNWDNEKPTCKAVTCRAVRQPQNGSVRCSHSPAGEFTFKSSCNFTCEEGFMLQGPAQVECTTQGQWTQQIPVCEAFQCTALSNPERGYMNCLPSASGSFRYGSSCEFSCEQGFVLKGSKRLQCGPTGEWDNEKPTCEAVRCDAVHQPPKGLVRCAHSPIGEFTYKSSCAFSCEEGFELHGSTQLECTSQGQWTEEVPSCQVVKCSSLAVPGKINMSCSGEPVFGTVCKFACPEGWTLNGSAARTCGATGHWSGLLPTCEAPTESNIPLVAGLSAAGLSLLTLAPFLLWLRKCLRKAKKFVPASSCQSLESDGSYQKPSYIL
Retinoic acid receptor RXR-alpha (Homo sapiens), sequence (P19793 whole entry, looked up, the tested form may be a part): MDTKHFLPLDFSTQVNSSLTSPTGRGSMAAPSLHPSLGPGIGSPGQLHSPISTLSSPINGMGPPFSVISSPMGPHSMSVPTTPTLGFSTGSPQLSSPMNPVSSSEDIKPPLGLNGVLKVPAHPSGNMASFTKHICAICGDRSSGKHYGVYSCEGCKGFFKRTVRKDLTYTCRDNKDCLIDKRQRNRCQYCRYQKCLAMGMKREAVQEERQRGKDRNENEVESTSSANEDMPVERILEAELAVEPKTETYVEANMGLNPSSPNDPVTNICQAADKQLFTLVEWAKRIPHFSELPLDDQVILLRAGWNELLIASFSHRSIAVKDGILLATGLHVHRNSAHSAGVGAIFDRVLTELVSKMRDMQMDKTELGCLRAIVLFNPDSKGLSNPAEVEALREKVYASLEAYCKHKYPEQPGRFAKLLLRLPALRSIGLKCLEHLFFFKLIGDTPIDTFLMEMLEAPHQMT
human Thyroid Receptor alpha (THRa1), THRA (gene 7067), sequence (P10827 whole entry, looked up, the tested form may be a part): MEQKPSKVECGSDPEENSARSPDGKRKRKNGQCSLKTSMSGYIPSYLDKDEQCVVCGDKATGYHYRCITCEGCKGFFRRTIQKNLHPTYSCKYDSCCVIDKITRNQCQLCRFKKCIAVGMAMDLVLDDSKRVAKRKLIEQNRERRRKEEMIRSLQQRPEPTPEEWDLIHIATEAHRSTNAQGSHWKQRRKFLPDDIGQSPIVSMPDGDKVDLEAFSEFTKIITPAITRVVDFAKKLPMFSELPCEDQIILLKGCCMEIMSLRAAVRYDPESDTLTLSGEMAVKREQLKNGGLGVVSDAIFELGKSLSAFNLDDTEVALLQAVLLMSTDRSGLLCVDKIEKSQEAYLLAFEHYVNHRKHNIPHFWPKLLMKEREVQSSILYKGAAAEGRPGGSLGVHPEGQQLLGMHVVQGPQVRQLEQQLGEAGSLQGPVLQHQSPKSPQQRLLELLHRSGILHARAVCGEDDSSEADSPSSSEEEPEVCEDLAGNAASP

For `CSC(C)(C)C=NO`, the compound was classed as inactive in experiment [1], in experiment [2], in [3], in experiment [4], in experiment [5] and in experiment [6]. Further, the outcome in experiment [7], in [8], in experiment [9], in experiment [10], in experiment [11] and in [12] was inactive. Further, the outcome in experiment [13], in [14], in experiment [15] and in experiment [16] was inactive.

`C/C(=N\NC(=O)Nc1cc(F)cc(F)c1)c1ncccc1C(=O)O`: the outcome in experiment [1], in experiment [2], in experiment [17] and in [9] was inactive.

As to `CCCCN(CCCC)N=O`, the compound was classed as inactive in [1], in experiment [2], in experiment [3], in [4], in [5] and in [18]. For the same compound, the outcome in experiment [6], in experiment [7], in experiment [8], in experiment [10], in experiment [11] and in experiment [12] was inactive. Further, the result in experiment [13], in experiment [14], in experiment [15] and in experiment [16] was inactive.

On to `CC(C)(C)c1ccccc1OP(=O)(Oc1ccccc1)Oc1ccccc1`, for which the outcome in experiment [1], in [2], in experiment [4], in [8], in [9] and in experiment [15] was inactive. Also, the AC50 is 7.83 µM (active) in experiment [3]; 20 µM (active) in experiment [5]; 13.6 µM (active) in [18]; 20 µM (active) in experiment [6]; 20 µM (active) in [7]; 5.01 µM (active) in [11]. The AC50 in experiment [12] was 20 µM (active); in experiment [13], 20 µM (active); in [14] it was 11.1 µM (active); in experiment [16], 20 µM (active).

As for `CCC(C)(C)c1ccc(O)cc1`, the result in experiment [1], in experiment [3], in experiment [4], in [5], in experiment [18] and in experiment [6] was inactive. Moreover, the outcome in experiment [7], in experiment [8], in experiment [10], in [11], in experiment [12] and in experiment [13] was inactive. For the same compound, the result in experiment [14], in experiment [15] and in [16] was inactive. In [2], the AC50 was 9.83 µM (active).

Take `CC(O)C(F)(F)C(F)(F)F` (stereo unspecified): the outcome in experiment [1], in experiment [2], in experiment [3], in [4], in experiment [5] and in experiment [18] was inactive. Further, the outcome in experiment [6], in [7], in [8], in experiment [9], in experiment [11] and in [13] was inactive. The outcome in [14], in experiment [15] and in experiment [16] was inactive.

Regarding `COCCOCCO`, the result in experiment [3], in experiment [4], in experiment [5], in experiment [18], in experiment [6] and in [7] was inactive. For the same compound, the outcome in experiment [8], in experiment [11], in [12], in experiment [13], in experiment [14] and in [15] was inactive. Further, in [16], the result was inactive.

On to `CCC1(c2ccccc2)C(=O)N=C(O)NC1=O` (stereo unspecified), for which the compound was called inactive in experiment [2], in experiment [17], in experiment [3], in experiment [4], in experiment [5] and in experiment [6]. For the same compound, the result in experiment [7], in [8], in experiment [9], in [11], in [12] and in experiment [13] was inactive. For the same compound, the result in [14], in experiment [15] and in experiment [16] was inactive.
